According to paper PMC4336329 (PLoS ONE, 2015):
The campaign covered roughly 310,000 compounds. About 14,000 (4.5%) showed an effect of 50% or more. Effects have a minus sign here. The sample holds strong results, similar compounds and a random draw of the others, so the mix is not that of the screen.

biological target: human ether-à-go-go-related gene (hERG) potassium channel (human, UniProt Q12809); assay: primary screen, population patch clamp on CHO cells stably expressing hERG; higher = less effect of the substance
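Also: peak tail current of the secondary pulse compared with the same well before compound.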

Chain of human ether-à-go-go-related gene (hERG) potassium channel (Q12809 whole entry, looked up): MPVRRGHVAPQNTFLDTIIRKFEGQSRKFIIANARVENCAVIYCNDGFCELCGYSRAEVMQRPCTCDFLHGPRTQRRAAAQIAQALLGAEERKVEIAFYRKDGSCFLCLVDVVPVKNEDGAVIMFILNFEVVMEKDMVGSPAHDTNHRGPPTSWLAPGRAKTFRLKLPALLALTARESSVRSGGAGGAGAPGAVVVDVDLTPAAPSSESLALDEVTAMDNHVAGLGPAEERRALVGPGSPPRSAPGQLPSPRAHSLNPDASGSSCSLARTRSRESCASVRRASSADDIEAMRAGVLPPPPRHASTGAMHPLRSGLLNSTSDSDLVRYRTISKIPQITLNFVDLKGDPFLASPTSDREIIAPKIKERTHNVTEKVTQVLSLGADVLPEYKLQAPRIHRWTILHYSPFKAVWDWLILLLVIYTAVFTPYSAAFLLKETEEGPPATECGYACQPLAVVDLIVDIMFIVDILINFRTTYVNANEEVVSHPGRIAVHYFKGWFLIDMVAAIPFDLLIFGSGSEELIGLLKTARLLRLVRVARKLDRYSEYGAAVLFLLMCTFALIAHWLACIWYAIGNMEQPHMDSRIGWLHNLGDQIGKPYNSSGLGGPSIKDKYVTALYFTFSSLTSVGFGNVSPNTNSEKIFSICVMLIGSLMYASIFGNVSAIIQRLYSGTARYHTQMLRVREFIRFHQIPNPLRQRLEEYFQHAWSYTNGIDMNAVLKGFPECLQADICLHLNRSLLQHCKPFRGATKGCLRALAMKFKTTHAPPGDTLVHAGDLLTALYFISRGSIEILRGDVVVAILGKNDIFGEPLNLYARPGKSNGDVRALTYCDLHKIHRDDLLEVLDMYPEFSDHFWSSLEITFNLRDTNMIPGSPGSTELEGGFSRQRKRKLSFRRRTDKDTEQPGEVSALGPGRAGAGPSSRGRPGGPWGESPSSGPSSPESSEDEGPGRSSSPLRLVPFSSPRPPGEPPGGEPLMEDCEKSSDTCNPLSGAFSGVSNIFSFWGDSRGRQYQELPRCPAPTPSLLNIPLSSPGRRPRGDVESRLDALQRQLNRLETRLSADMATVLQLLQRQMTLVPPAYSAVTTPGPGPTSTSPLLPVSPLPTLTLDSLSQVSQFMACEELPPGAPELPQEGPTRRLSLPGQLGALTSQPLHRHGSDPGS

Row | SMILES | hERG current change (%, negative = inhibition) at 10uM [%]
1 | Cc1nc(N2CCN(Cc3ccccc3)CC2)nc2c1C(=O)CC(C)C2 (stereo not shown) | -5.32
2 | COC(=O)CSc1nccc(C)n1 | 14.6
3 | Cn1c(N)c(C(=O)COC(=O)COc2ccc(C#N)cc2)c(=O)n(C)c1=O | -24
4 | O=C(Nc1nc(-c2ccc(F)cc2)cs1)c1cccc(N2C(=O)CCC2=O)c1 | 9.67
5 | CN(C)c1nc(N(C)C)nc(N(C#N)CCOc2ccccc2)n1 | -4.58
6 | CSc1ccc(CN2CCN(Cc3ccc([N+](=O)[O-])cc3)CC2)cc1.O=C(O)C(=O)O | -78.1
7 | CCOc1ccc(OCC)c(NC(=O)CN2CCN(c3ccc(C)cc3C)CC2)c1.Cl | -0.937
8 | Cc1[nH]nc2c1C1(CCN(Cc3ccccc3)CC1)C(C#N)=C(N)O2 | -42
9 | O=C(CCC(=O)N1CCN(c2cccc(Cl)c2)CC1)c1cccs1 | -56.8
10 | Cc1ccc(CN(C)c2nc(-c3cccnc3)nc3ccccc23)o1 | 12.7
11 | O=C(Nc1c2c(nc3ccccc13)CCCC2)c1cccc([N+](=O)[O-])c1 | -5.85
12 | CC1CCCC(C)N1C(=O)CN1C(=O)c2ccccc2S1(=O)=O (stereo not shown) | 3.3
13 | Cc1ccc(OCC(O)CN2CCN(Cc3ccc4c(c3)OCO4)CC2)c(C)c1.Cl (stereo not shown) | -57.1
14 | COC(=O)CSc1nnc(-c2ccoc2C)n1-c1ccc(C)cc1 | -37
15 | Cc1ccc(NC(=O)CCN2CCN(C/C=C/c3ccccc3)CC2)cc1C.Cl | -71.8
16 | C=CCn1cc(/C=N\NC(=O)c2cc3c(ccc4ccccc43)o2)c2ccccc21 | -4.85
17 | CSc1ccccc1NC(=O)CN(C)C(=O)C1CCN(C(=O)Nc2ccccc2)CC1 | -11.4
18 | CCOC(=O)c1ccccc1NC(=O)COC(=O)C1=COCCO1 | 4.78
19 | Cc1csc2c(N3CCN(C(=O)Nc4ccccc4)CC3)ncnc12 | -25.4
20 | OCC1(Cc2ccc(F)cc2F)CCCN(CCCc2ccccc2)C1 (stereo not shown) | -82.9
21 | O=C(Nc1ccc(Cl)cc1)c1cccnc1N1CCCCC1 | -13.3
22 | Cc1cc2c(=O)n(Cc3ccco3)c(SCC(=O)NCc3ccco3)nc2s1 | -35.8

Row | SMILES | hERG current change (%, negative = inhibition) at 10uM [%]
23 | O=C(NC1CCCC1)c1cc2c(=O)n3ccccc3nc2s1 | -9.33
24 | Cc1cc(=O)n2nc(N3CCC(C(=O)NCc4cccnc4)CC3)sc2n1 | 7.16
25 | COc1ccccc1NC(=O)CCCCCN1C(=O)c2cccc([N+](=O)[O-])c2C1=O | -39.2
26 | FC(F)(F)c1cccc(Nc2nc(N3CCOCC3)nc(N3CCOCC3)n2)c1 | 15.6
27 | OCCC1CN(Cc2ccncc2)CCN1C1CCCC1 (stereo not shown) | -8.58
28 | CCOC(=O)CCc1c(C)nc(SCC(=O)O)c(C#N)c1C | -2.59
29 | Cc1ccccc1NC(=S)N(Cc1cccnc1)Cc1ccccc1Cl | -11.6
30 | Nc1nc(NCCCN2CCOCC2)nc(Nc2ccccc2)c1[N+](=O)[O-] | -36.5
31 | CCCCOc1ccc(C(=O)N/C(=C/C=C/c2ccccc2)C(=O)N2CCOCC2)cc1 | -5.66
32 | COc1ccc(N2CCN(CCCNC(=O)CCC(=O)N3CCOc4ccc(Cl)cc43)CC2)cc1 | -70.4
33 | Cl.N=c1sccn1CC(=O)N1N=C(c2ccc(Cl)cc2)CC1c1ccco1 (stereo not shown) | -79.5
34 | COc1ccc(C2C(C(=O)c3cccs3)=C(O)C(=O)N2Cc2cccnc2)cc1OC (stereo not shown) | 5.03
35 | CCC(C)n1c(-c2cccs2)nc2nc3ccccc3nc21 (stereo not shown) | -4.95
36 | CC1=NNC(=O)C1CCC(=O)N/N=C(\C)c1ccccc1 (stereo not shown) | 28.3
37 | CCOc1cccc2sc(Cl)nc12 | 13.7
38 | OCC1(Cc2ccccc2C(F)(F)F)CCN(Cc2ccccc2)CC1 | -41.3
39 | CCOC(=O)C1CCN(C2CCN(C(=O)c3oc4c(F)cccc4c3C)CC2)CC1 | -71.1
40 | CCCOc1ccc2oc(=O)c3c(c2c1)CCCN3C(=O)CN1CCN(c2ncccn2)CC1 | -70.1
41 | COc1ccc(-c2nnnn2C)cc1S(=O)(=O)NCc1ccccc1 | -13.9
42 | O=C(NCc1cccc(OC(F)(F)F)c1)C1CCC(=O)N(Cc2cccc(F)c2)C1 (stereo not shown) | -50.1
43 | O=C(COC(=O)c1ccccc1NC(=O)c1ccco1)Nc1ccc2c(c1)OC(F)(F)O2 | 12.2
44 | Br.Cc1ccccc1Cn1c(=N)n(CC(=O)c2ccc([N+](=O)[O-])cc2)c2ccccc21 | -32.6

Row | SMILES | hERG current change (%, negative = inhibition) at 10uM [%]
45 | Cc1nc2ccccn2c1C(=O)N/N=C/c1ccc([N+](=O)[O-])cc1 | 2.88
46 | Oc1ccc(/C=N/Nc2nccnc2Cl)c(O)c1 | 0.455
47 | CCOc1cc(/C=C/c2cccc[n+]2C)ccc1O.[I-] | 24.7
48 | Cc1ccc2nc(Cl)c(CN(Cc3cccs3)C(=O)C3CC3)cc2c1 | 8.82
49 | Cc1ccsc1-c1nc(C(N)=O)c2[nH]c(=O)n(-c3ccc(Cl)cc3)c2n1 | 1.51
50 | CN(CC(=O)Nc1cccc(F)c1)C(=O)c1ccccc1CCc1ccccc1 | 3.08
51 | CCN(CC)c1ccc(S(=O)(=O)N2CCOCC2)cc1NC(=O)CN1CCN(Cc2ccccc2)CC1.Cl | -45.7
52 | CN(C)CCN(C(=O)c1ccc(C(=O)c2ccccc2)cc1)c1nc2cc3c(cc2s1)OCO3.Cl | 3.43
53 | Cc1cccc(/C=N/NC(=O)C2CCCNC2=O)c1 (stereo not shown) | 19
54 | Cc1ccc(S(=O)(=O)CCC(=O)N(Cc2nnc(-c3ccc(Cl)cc3)o2)C2CC2)cc1 | -12.7
55 | CCOc1ccc(C(=O)NC(C(=O)NCCc2ccc(OC(F)F)cc2)C(C)C)cc1 (stereo not shown) | -62.6
56 | Cc1ccccc1N1C(=O)/C(=C/c2ccco2)C(=O)NC1=S | 16.5
57 | Cc1ccc2c(c1)N(C)/C(=C/c1cccc[n+]1CCO)S2.[I-] | -9.09
58 | CCOC(=O)n1c(=O)[nH]c2ccc(Br)cc21 | 2.18
59 | CCN(CC(=O)Nc1ccc(NC(C)=O)cc1)C(=O)c1cccc(-n2cccc2)c1 | 0.603
60 | CCc1ccc(C(=O)CC2(O)C(=O)N(CN3CCOCC3)c3ccccc32)cc1 (stereo not shown) | 7.69
61 | COc1cccc(OC)c1C(=O)Nc1ccccc1N1CCCCC1 | -17.4
62 | O=C(c1ccco1)N(Cc1ccc(Cl)cc1)C1CCS(=O)(=O)C1 (stereo not shown) | -11.6
63 | N#CSc1ccc2oc(C3=NCCN3)cc2c1 | 0.521
64 | O=C(Nc1ccccc1N1CCN(C(=O)c2ccccc2)CC1)c1cc2ccccc2o1 | 9.86
65 | COc1ccc(C(=O)Nc2ccc([N+](=O)[O-])cn2)cc1OC | -22.6
66 | Cc1c(CC(=O)N[C@H](C(=O)O)C(C)C)c(=O)oc2cc3c(cc12)CCC(C)(C)O3 | 23.1

Row | SMILES | hERG current change (%, negative = inhibition) at 10uM [%]
67 | CCCCn1c(CCNC(=O)c2cccs2)nc2ccccc21 | -33.2
68 | Cc1ccc2[nH]c(=O)c(CN(Cc3cccs3)C(=S)NCC3CCCO3)cc2c1 (stereo not shown) | 8.11
69 | O=C(Nc1cccc(-c2cscn2)c1)C1CCN(Cc2ccsc2)CC1 | -65
70 | CCCn1c(CN2CCN(C(=O)OCC)CC2)nc2cc(NC(C)=O)ccc21 | 12.8
71 | O=C(N/C(=C\c1ccc(Br)cc1)C(=O)N1CCOCC1)c1ccco1 | -41
72 | O=C(c1cc(COc2ccc(F)cc2Cl)on1)N1CCN(C2CCCC2)CC1 | -61.4
73 | CC1(C)CC(=O)C2=C(C1)Oc1ncn(CCCn3ccnc3)c(=N)c1C2c1ccccc1 (stereo not shown) | -53.3
74 | Oc1ccc(-c2sc(Nc3ccccc3)n[n+]2-c2ccc(F)cc2)cc1.[Cl-] | -1.63
75 | CC(C)(O)C#Cc1ccc(CN2CCCC(CO)(Cc3cccc(Cl)c3)C2)cc1 (stereo not shown) | -6.28
76 | Cn1c(=O)c2c(nc(SCCN3CCOCC3)n2Cc2ccccc2)n(C)c1=O | -32.5
77 | CCOc1ccc(N(CC(=O)Nc2cccnc2)S(=O)(=O)c2ccc(C)cc2)cc1 | -5.5
78 | Cn1nc(C(=O)Nc2nc3ccc(S(C)(=O)=O)cc3s2)ccc1=O | -20.7
79 | Cc1c(NC(=S)Nc2ccccc2)c(=O)n(-c2ccccc2)n1C | 32.9
80 | CCOC(=O)C1(CCOc2ccccc2)CCN(C(C)CSC)CC1 (stereo not shown) | -55.3
81 | CCCCCCn1c(=O)c(F)cn(Cc2ccc(OC)c([N+](=O)[O-])c2)c1=O | -40.3
82 | O=C(C1CCN(Cc2ccccc2O)CC1)N1CCN(Cc2ccc3c(c2)OCO3)CC1 | -23
83 | OC(COC(c1ccccc1)c1ccccc1)CN1CCN(c2ccccn2)CC1 (stereo not shown) | -74.7
84 | CC1CCN(C2=NC(=O)/C(=C/c3ccc(O)cc3)S2)CC1 | -24.7
85 | Cc1ccc(C(=O)N(C)Cc2ccccc2)cc1S(=O)(=O)N1CCOCC1 | -12.8
